Screening data: PubChem BioAssay, Broad Institute
This is a sample that favours compounds with a hit; in the whole collection about 4.1% have one here.
NSD2 HMT inh: NSD2 (human) methyltransferase inhibition; NSD2 peptide methylation, AlphaScreen, 120 min; inhibition, % at 12.5 µM; O96028; hit rate 0.54% among 310,000; in the data active = inhibition above about 50%
PglD DTNB: inhibitors of Campylobacter jejuni PglD acetyltransferase. purified PglD enzyme, DTNB colorimetric CoA detection. inhibition, % at 12.5 µM. hit rate 0.098% among 360,000. AID 602405; in the data active = inhibition above about 16%, passing the limit was not always enough; inconclusive = no clear call, values can overlap the other calls
CASP6 VEID inh: blocks human caspase-6 cleavage activity; purified caspase-6, Z-VEID-R110 cleavage fluorescence; inhibition, % at 12.5 µM; hit rate 0.53% among 350,000;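 active = mean inhibition across replicates at least about 35%, with every replicate also reaching that limit, limit read from the data; inconclusive = only one of the two criteria met; inactive = neither criterion met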;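 note: 0% = median of neutral control wells and 100% = no fluorescence left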
ALR inh: human ALR oxidase inhibition via reduced H2O2; AID 485317; P55789; purified ALR, DTT oxidation, H2O2 HRP-luminol luminescence; inhibition, % (test concentration not listed); hit rate 3.8% among 290,000;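 active = mean replicate inhibition above about 79%, with every replicate also reaching it, limit read from the data; inconclusive = only one of the two criteria met; inactive = mean below limit and not every replicate reaching it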
Target sequence (P55789 whole entry, looked up): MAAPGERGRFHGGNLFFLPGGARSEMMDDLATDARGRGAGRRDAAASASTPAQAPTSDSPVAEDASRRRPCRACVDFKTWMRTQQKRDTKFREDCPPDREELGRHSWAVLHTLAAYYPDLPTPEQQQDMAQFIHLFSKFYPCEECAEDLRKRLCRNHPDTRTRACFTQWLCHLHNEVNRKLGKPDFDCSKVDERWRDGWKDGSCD
CFTR F508del cor: CFTR F508del correction in bronchial cells; AID 720511; activity (quench increase), % at 7.58 µM; hit rate 0.36% among 350,000; CFBE cells, YFP halide quenching; stimulated with forskolin plus potentiator P3; % fluorescence drop versus neutral controls;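 active = mean added fluorescence quench of at least 8% versus neutral control, with both replicates also reaching 8%; inconclusive = only one of the mean or replicate conditions met; inactive = mean below 8% and not both replicates reaching 8%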;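 note: cells transiently co-express mutant CFTR-F508del with the halide-sensitive YFP; corrector assay measuring rescue of mutant channel to the surface after 24 h compound exposure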
HIV Env fusion: inhibitors of HIV Env-mediated cell fusion; HeLa-JRFL Env/CEM21 cell fusion, luciferase; inhibition, % at 12.3 µM; hit rate 1.1% among 360,000;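 active = mean replicate inhibition score of at least 50 and every replicate individually at or above 50; inconclusive = only one of the two criteria met; inactive = mean below 50 and not all replicates reaching 50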;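 note: 0% = plate neutral controls and 100% = maraviroc near 300 nM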
Numbers without * were called inactive; ? = inconclusive; . = no result given; [ ] = dose if it differs, or a comment.

SMILES | NSD2 HMT inh | PglD DTNB | CASP6 VEID inh | ALR inh | CFTR F508del cor | HIV Env fusion
O=C(NCN1CCN(c2ccccc2)CC1)c1cnccn1 | -1 | -7 | 2 | 98* | 2 | 11
CCN1CCN(C2=C(NS(=O)(=O)c3ccc(C)cc3)C(=O)c3ccccc3C2=O)CC1 | 51* | -3 | 62* | -5 | 0 | -2
O=C1C(Cl)=C(Nc2ccccc2)C(=O)c2ccccc21 | 0 | -1 | 5 | -2 | . | -199
COc1ccc(NC(=O)N2CCCCN3[C@H](CO)[C@H](c4ccc(C#Cc5ccccn5)cc4)[C@H]3C2)cc1 | . | 0 | -3 | . | 1 | .
COCC(=O)Nc1ccc2c(c1)C(=O)N(C)C[C@H](OC)[C@H](C)CN[C@@H](C)CO2 | . | -3 | . | . | -1 | 14[16.7 µM]
CC=Cc1ccc2n(c1=O)C[C@@H]1[C@@H](CO)[C@H](C(=O)OC)N(C(C)=O)[C@H]21 (mixture of isomers) | . | -1 | -3 | . | . | .
O=C(Nc1ccc2c(c1)OCO2)N[C@H]1CC[C@@H](CC(=O)N2CCN(c3ccccc3)CC2)O[C@@H]1CO | . | 1 | 2 | . | 2 | 0[16.7 µM]
C[C@@H]1CCCCO[C@@H](CN(C)S(=O)(=O)c2ccccc2)[C@H](C)CN([C@@H](C)CO)C(=O)c2cc(NC(=O)c3ccncc3)ccc2O1 | . | -1 | 1 | . | -2 | -9[16.7 µM]
O=C(Nc1nc2ccc(S(=O)(=O)N3CCCC3)cc2s1)c1cccs1 | 0 | 5 | . | . | . | .
C=C1c2cccc(O)c2C(=O)C2C(=O)[C@]3(O)C(=O)C(C(N)=O)C(=O)[C@@H](N(C)C)[C@@H]3[C@@H](O)[C@H]12 (some centres not stated) | . | 1 | . | . | -2 | 60*
C[C@H]1CCCCO[C@@H](CN(C)Cc2ccccc2)[C@@H](C)CN([C@@H](C)CO)C(=O)c2cc(NC(=O)Nc3ccccc3)ccc2O1 | . | -1 | -4 | . | 0 | 69*[16.7 µM]
CN(c1ncnc(N)c1[N+](=O)[O-])C1CCS(=O)(=O)C1 (configuration not stated) | -3 | -1 | 2 | -5 | 0 | 59*
COc1ccc(C(=O)N/N=C/C2CC=CCC2)cc1OC (configuration not stated) | 1 | 2 | 1 | 93* | 0 | -7
CCCCOP(=O)(c1ccc(N(C)C)cc1)C(O)c1c(Cl)cccc1Cl (configuration not stated) | 3 | 4 | 0 | -3 | 3 | 59*
C[C@H](CO)N1C[C@H](C)[C@@H](CN(C)S(=O)(=O)c2ccc(F)cc2)Oc2ccc(NS(=O)(=O)c3ccccc3)cc2CC1=O | . | -3 | . | . | 1 | 32[16.7 µM]
CCC(C)C(=O)N1CCc2cc(-c3csc(N)n3)ccc21 (configuration not stated) | -1 | -5 | . | 98* | . | .
O=C1OCC(CO)(CO)N=C1NNc1cc(Cl)ccc1Cl | 2 | 4 | . | 99* | . | -18
Cc1cc(=O)[nH]c(N/N=C/c2c(F)c(F)c(F)c(F)c2F)n1 | 1 | 12 | 1 | 76* | 4 | 6
O=C1OC(c2ccc(Cl)cc2)=N/C1=C\C=C\c1ccco1 | 0 | . | 64* | 24 | -1 | 10
Cc1ccc(NC(=O)Nc2ccc3c(c2)C(=O)N(C)[C@H]2CC[C@@H](CC(=O)O)O[C@@H]2CO3)cc1 | . | 2 | 2 | . | -1 | -8[16.7 µM]
Clc1ccc(CN2C3=NCCN3c3ccccc32)cc1Cl | 3 | 1 | . | 98* | . | -77
C[C@@H]1CN([C@H](C)CO)C(=O)c2cccc(NC(=O)c3nc4ccccc4s3)c2O[C@@H]1CN(C)Cc1ccncc1 | . | 2 | 6 | . | -1 | .
CCC(=O)Nc1nc(C)c(-c2csc(Nc3ccc(C(=O)O)cc3)n2)s1 | 7 | 2 | . | . | -6 | -10
O=C(C1CCCCC1)N1CC(=O)N2[C@H](CO)[C@@H](c3ccc(-c4cccnc4)cc3)[C@@H]2C1 | . | . | -2 | . | -1 | .
O=C(CN1CCOc2ccccc21)NCc1ccco1 | . | -6 | -2 | 51 | 2 | -15
Cc1ccc(CNC(=O)COC(=O)c2ccc(S(=O)(=O)N(C)C)cc2)cc1 | -6 | 2 | 0 | -8 | 8.1* | -2
COc1ccc(C#Cc2ccc3c(c2)[C@@H]2[C@@H](CCN2C(=O)C2CC2)[C@@H](CO)N3)cc1 | . | 0 | -2 | . | -2 | .
